Data: PubChem BioAssay
Values joined by “and” are separate entries in the source; they are usually repeats but may differ in a detail not shown here. Identical values can stand only once. A number with no mark means an inactive call. Active and inactive are the calls of the source. Unless noted, no stated cut-off is given here; in the data, active means inhibition above about 25%; inactive means the rest.

System: not listed separately
Assay: VP16 transactivation inhibitors, counter-screen for SRC1 inhibitor project, cell-based, luminescence, high throughput (AID 588824)
Conditions: cell-based VP16 transactivation luciferase luminescence; at 3.6 µM; active compounds read high
In the case of `CC(=NNC(=S)N1CC2CCC(CC2)C1)c1nccs1`, the inhibition is reported as 74.4% (active). For `CC(=CCOc1ccc2ccc(=O)oc2c1)C1=CC(=O)C(C)(C)O1`, the inhibition was 35.2% (active). `O=c1[nH]c2ccccc2n1C1CCN(C(c2cc3ccccc3o2)c2nnnn2-c2ccc3c(c2)OCCO3)CC1` (centres undefined) gave an inhibition of 8.97%. `CCN(CC)C(=O)c1ccc(NC(=O)c2ccc(-n3cncn3)c([N+](=O)[O-])c2)cc1` gave an inhibition of 5.45%. `CCCCn1nnnc1C(CCSC)N1CCC(n2c(=O)[nH]c3ccccc32)CC1` (centres undefined) showed an inhibition of 6.98%. In the case of `O=C(c1cn(Cc2ccccc2F)c2ncccc12)C(F)(F)F`, the inhibition is reported as -0.44%. For `CN1CCN(c2cc(N3CCCCCC3)c(F)cc2[N+](=O)[O-])CC1`, the inhibition was -7.21%. In the case of `COC(=O)C1=C(c2ccc(-c3ccccc3)c(F)c2)C[C@@H]2CC[C@H]1N2C(=O)N1CCOCC1`, the inhibition is reported as 25.3%. For `Cc1cccc(C)c1-n1nnnc1C(c1cccs1)N1CCC2(CC1)C(=O)NCN2c1ccccc1` (centres undefined), the inhibition was 4.87%. For `CCN(CC)C(=O)c1ccc(NC(=O)c2cccc(S(=O)(=O)N3CCN(Cc4ccccc4)CC3)c2)cc1`, the inhibition was 20.8%. For `CCC(c1nnnn1Cc1ccccc1)N1CCC(n2c(=O)[nH]c3ccccc32)CC1` (centres undefined), the inhibition was 0.59%. In the case of `O=c1[nH]c2ccccc2n1C1CCN(C(c2cccs2)c2nnnn2-c2ccc3c(c2)OCCO3)CC1` (centres undefined), the inhibition is reported as 25.5% (active). Compound `COc1ccc(-n2nnnc2C(CCSC)N2CCC(n3c(=O)[nH]c4ccccc43)CC2)cc1` (centres undefined) has an inhibition of -1.55%. For `CCC(C)(C)n1nnnc1CN1CCC(n2c(C)nc3cc(C(F)(F)F)ccc32)CC1`, the inhibition was -2.08%. With `CCC(c1nnnn1-c1ccc2c(c1)OCCO2)N1CCC(n2c(=O)[nH]c3ccccc32)CC1` (centres undefined) the inhibition was 9.85%. Compound `C[C@H]1CCC[C@H](O)CCCCCc2cc(O)cc(O)c2C(=O)O1` has an inhibition of 15.5%. Compound `Cc1cccc(-n2c(C)nc3ccccc3c2=O)c1C` has an inhibition of 9.3%. `COc1ccc(C(c2nnnn2Cc2ccccc2)N2CCC(n3c(=O)[nH]c4ccccc43)CC2)cc1` (centres undefined) gave an inhibition of -11.4%. Compound `CN1CCN(c2cccc3c2C(=O)c2ccccc2C3=O)CC1` has an inhibition of 14.8%. With `COc1ccc(-n2nnnc2C(c2cccc(OC)c2OC)N2CCC(n3c(=O)[nH]c4ccccc43)CC2)cc1` (centres undefined) the inhibition was 3.33%. `COc1ccc(-n2nnnc2C(c2cccs2)N2CCC(n3c(=O)[nH]c4ccccc43)CC2)cc1` (centres undefined) showed an inhibition of -13.5%. With `COc1ccc(-n2nnnc2C(c2ccccc2)N2CCC(n3c(=O)[nH]c4ccccc43)CC2)cc1` (centres undefined) the inhibition was 5.11%.

System: not listed separately
Assay: StAR promoter reporter inhibitors, counter-screen for LRH-1 inverse agonist project, cell-based, luminescence, high throughput (AID 651611; in the data active means inhibition above about 28%)
Conditions: StAR promoter luciferase reporter counterscreen, at 3.6 µM, active compounds read high
In the case of `C[C@H]1CCC/C=C/[C@@H]2C[C@H](O)C[C@H]2[C@@H](O)/C=C/C(=O)O1`, the inhibition is reported as 81.5% (active). For `CC(C)c1oc(=O)cc2c1[C@@H](O)[C@H]1OC(=O)[C@@]3(C)C[C@@H](O)[C@@H](O)[C@@]2(C)C13` (some centres undefined), the inhibition was 84.4% (active). With `CC1CCC/C=C/C2CC(O)CC2C(O)/C=C/C(=O)O1` (centres undefined) the inhibition was 78.9% (active). For `C1=NCCc2c1[nH]c1ccccc21`, the inhibition was 14.4%. With `CC(=O)OC1C2(CC3N4C(=O)C5(CO)SSC4(CC31O)C(=O)N5C)OC(C)C(C)(C)C2=O` (centres undefined) the inhibition was 96.3% (active). For `COc1cc2nc(CN3CC=C(c4ccccc4)CC3)[nH]c(=O)c2cc1OC`, the inhibition was 72.7% (active). For `C[C@H]1CCC/C=C/[C@@H]2C[C@H](O)C[C@H]2[C@H](O)/C=C/C(=O)O1`, the inhibition was 77.6% (active) and 82% (active). In the case of `COC(=O)C[C@]1(C(=O)OC)CN(C#N)N(c2ccc(Cl)cc2)C12c1ccccc1-c1ccccc12`, the inhibition is reported as 34.7% (active). For `CCCOC(=O)c1ccc(-[n+]2c(-c3ccccc3)cc(-c3ccccc3)cc2-c2ccccc2)cc1`, the inhibition was 64.9% (active). With `CC(C)(O)/C=C/C(=O)C(C)(O)C1C(O)CC2(C)C3CC=C4C(C=C(O)C(=O)C4(C)C)C3(C)C(=O)CC12C` (centres undefined) the inhibition was 66% (active). For `CNC(=O)c1cccn(Cc2ccc(C(F)(F)F)cc2)c1=O`, the inhibition was 47.7% (active).

Biological target: Nuclear receptor subfamily 5 group A member 2 (Homo sapiens) (UniProt O00482)
Sequence (O00482 whole entry, looked up): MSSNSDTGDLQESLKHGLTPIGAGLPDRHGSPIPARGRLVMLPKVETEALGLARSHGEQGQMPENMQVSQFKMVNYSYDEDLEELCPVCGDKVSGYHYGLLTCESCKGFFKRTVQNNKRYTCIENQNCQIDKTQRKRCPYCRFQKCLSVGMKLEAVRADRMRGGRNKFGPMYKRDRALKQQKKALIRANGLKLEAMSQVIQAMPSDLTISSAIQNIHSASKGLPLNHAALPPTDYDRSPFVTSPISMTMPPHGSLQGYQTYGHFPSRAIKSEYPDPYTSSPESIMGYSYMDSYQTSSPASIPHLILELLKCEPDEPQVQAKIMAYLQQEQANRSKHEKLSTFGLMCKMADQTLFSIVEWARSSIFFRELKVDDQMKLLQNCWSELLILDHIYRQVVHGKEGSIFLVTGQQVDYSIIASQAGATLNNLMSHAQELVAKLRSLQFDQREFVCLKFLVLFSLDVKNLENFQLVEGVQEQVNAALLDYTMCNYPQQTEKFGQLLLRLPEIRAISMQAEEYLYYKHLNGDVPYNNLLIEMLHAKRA
Assay: LRH-1 (NR5A2) inverse agonists, retest, confirmation, cell-based, luminescence (AID 651613; in the data active means inhibition above about 42%;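 further: HEK293T cells co-transfected with LRH-1 and StAR promoter luciferase reporter; 0% = vehicle wells and 100% = parental cells lacking receptor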)
Conditions: cell-based LRH-1 luciferase reporter, inverse agonism; at 3.6 µM; active compounds read high
In the case of `C[C@H]1CCC/C=C/[C@@H]2C[C@H](O)C[C@H]2[C@@H](O)/C=C/C(=O)O1`, the inhibition is reported as 85.4% (active). For `CC(C)c1oc(=O)cc2c1[C@@H](O)[C@H]1OC(=O)[C@@]3(C)C[C@@H](O)[C@@H](O)[C@@]2(C)C13` (some centres undefined), the inhibition was 104% (active). In the case of `CC1CCC/C=C/C2CC(O)CC2C(O)/C=C/C(=O)O1` (centres undefined), the inhibition is reported as 86.7% (active). For `C1=NCCc2c1[nH]c1ccccc21`, the inhibition was 50.2% (active). For `CC(=O)OC1C2(CC3N4C(=O)C5(CO)SSC4(CC31O)C(=O)N5C)OC(C)C(C)(C)C2=O` (centres undefined), the inhibition was 110% (active). For `COc1cc2nc(CN3CC=C(c4ccccc4)CC3)[nH]c(=O)c2cc1OC`, the inhibition was 97.1% (active). For `C[C@H]1CCC/C=C/[C@@H]2C[C@H](O)C[C@H]2[C@H](O)/C=C/C(=O)O1`, the inhibition was 82.1% (active) and 88.7% (active). For `COC(=O)C[C@]1(C(=O)OC)CN(C#N)N(c2ccc(Cl)cc2)C12c1ccccc1-c1ccccc12`, the inhibition was 61.1% (active). In the case of `CCCOC(=O)c1ccc(-[n+]2c(-c3ccccc3)cc(-c3ccccc3)cc2-c2ccccc2)cc1`, the inhibition is reported as 110% (active). For `CC(C)(O)/C=C/C(=O)C(C)(O)C1C(O)CC2(C)C3CC=C4C(C=C(O)C(=O)C4(C)C)C3(C)C(=O)CC12C` (centres undefined), the inhibition was 79.3% (active). For `CNC(=O)c1cccn(Cc2ccc(C(F)(F)F)cc2)c1=O`, the inhibition was 65.9% (active).
